Results as given in ChEMBL document CHEMBL4888484, “Replenishing the malaria drug discovery pipeline: Screening and hit evaluation of the MMV Hit Generation Library 1 (HGL1) against asexual blood stage Plasmodium falciparum ,using a nano luciferase reporter read-out” (2022).
Screen size: about 150,000 compounds; about 540 (0.36%) showed an effect of 50% or more. The entries come from a sample that favours strong results as a whole.

System: Plasmodium falciparum
Assay: Primary screen in NF54 nanoGlo assay, in single point, at 2uM, 72h; a lower Z score goes with more inhibition
Format: functional, Erythrocyte
Settings: timepoint 72 hour

Going from `CCn1c(CN2CCCC2)nc2cc(S(=O)(=O)N3CCCCC3)ccc21` to `O=C1CCCN1[C@H]1CCCN(S(=O)(=O)CC2CCCCC2)CC1`, the “% Inhibition” value rises from -46% to -7%.

`Cc1ccc(CNC(=O)[C@]2(C)CCC(=O)N2CCCc2ccccc2)cc1` and `O=C1O[C@H]2CN(CCCc3ccccc3)C[C@H]2N1Cc1ccccn1` are the same in “% Inhibition” value: -16% for the first, -16% for the second.

First: O=C(Nc1cccc(S(=O)(=O)NC2=NCCC2)c1)c1cc(Cl)c2c(c1)OCCCO2
Second: CCOc1cccc(-c2ccc3nc(-c4cccc(OC)c4)c(CCC(=O)NCCN4CCCC4)n3c2)c1
The “% Inhibition” value of the first is lower: -11% for the first, 59% for the second.

Going from `CCOc1cccc(-c2ccc3nc(-c4cccc(OC)c4)c(CCC(=O)NC4CC4)n3c2)c1` to `CCOc1cccc(-c2ccc3nc(-c4cccc(OC)c4)c(CCC(=O)NCCc4ccc(OC)c(OC)c4)n3c2)c1`, the “% Inhibition” value rises from 4% to 22%.

Going from `Cc1nc(O)nc(O)c1CN1CCOCC1` to `CCOCC1CCN(CCc2ccc3c(c2)CCO3)CC1`, the “% Inhibition” value rises from -10% to -4%.

Compared with `c1ccc(-c2nnc(-c3cccnc3NCc3cccs3)o2)cc1`, `N#Cc1cccc(-c2ccnc(N[C@H]3CO[C@H]4[C@@H]3OC[C@@H]4NC(=O)c3ccc(C(F)(F)F)cc3)n2)c1` is lower in “% Inhibition” value: -5% for the first, -7% for the second.

Going from `O=C([C@@H]1CCCN1C1CC1)N1CCC2(CC1)OCCc1ccccc12` to `COc1ccc(CN2C[C@H]3CC[C@@H](C2)N(CC=C(C)C)C3)cc1CN(C)C`, the “% Inhibition” value falls from -14% to -17%.

First: COCC(=O)N[C@H]1CO[C@H]2[C@@H]1OC[C@@H]2Nc1nccc(-c2cccc(C#N)c2)n1
Second: COCC(=O)N[C@H]1CO[C@H]2[C@@H]1OC[C@@H]2Nc1nccc(-c2ccc(OC)cc2)n1
The “% Inhibition” value of the first is higher: 50% for the first, -5% for the second.

Going from `CC(C)Cn1cccc(C(=O)Nc2cn(C)nc2-c2ccco2)c1=O` to `CCN(C(=O)COc1cccc(C)c1)[C@H](c1ccc(C)cc1)c1c[nH]c2ccccc12`, the “% Inhibition” value rises from -9% to 6%.

First: COc1ccc(-c2oc(C)c(C)[n+]2[O-])cc1OC
Second: Cc1oc(-c2cccc(F)c2)[n+]([O-])c1C
The “% Inhibition” value of the first is higher: 71% for the first, 5% for the second.

In the case of `Cc1ccccc1-c1oc(C)c(C)[n+]1[O-]`, the “% Inhibition” value is reported as 2%.

First: CCn1c(CN2CCCC2)nc2cc(S(=O)(=O)N3CCCCC3)ccc21
Second: O=C1CCCN1[C@H]1CCCN(S(=O)(=O)CC2CCCCC2)CC1
The Z score of the first is higher: 5.44 for the first, 1.12 for the second.

Compared with `Cc1ccc(CNC(=O)[C@]2(C)CCC(=O)N2CCCc2ccccc2)cc1`, `O=C1O[C@H]2CN(CCCc3ccccc3)C[C@H]2N1Cc1ccccn1` is lower in Z score: 1.5 for the first, 1.43 for the second.

First: O=C(Nc1cccc(S(=O)(=O)NC2=NCCC2)c1)c1cc(Cl)c2c(c1)OCCCO2
Second: CCOc1cccc(-c2ccc3nc(-c4cccc(OC)c4)c(CCC(=O)NCCN4CCCC4)n3c2)c1
The Z score of the first is higher: 1.51 for the first, -11.14 for the second.

Compared with `CCOc1cccc(-c2ccc3nc(-c4cccc(OC)c4)c(CCC(=O)NC4CC4)n3c2)c1`, `CCOc1cccc(-c2ccc3nc(-c4cccc(OC)c4)c(CCC(=O)NCCc4ccc(OC)c(OC)c4)n3c2)c1` is lower in Z score: -0.75 for the first, -4.22 for the second.

First: Cc1nc(O)nc(O)c1CN1CCOCC1
Second: CCOCC1CCN(CCc2ccc3c(c2)CCO3)CC1
The Z score of the first is higher: 1.65 for the first, 0.71 for the second.

Going from `c1ccc(-c2nnc(-c3cccnc3NCc3cccs3)o2)cc1` to `N#Cc1cccc(-c2ccnc(N[C@H]3CO[C@H]4[C@@H]3OC[C@@H]4NC(=O)c3ccc(C(F)(F)F)cc3)n2)c1`, the Z score rises from 0.8 to 1.07.

Going from `O=C([C@@H]1CCCN1C1CC1)N1CCC2(CC1)OCCc1ccccc12` to `COc1ccc(CN2C[C@H]3CC[C@@H](C2)N(CC=C(C)C)C3)cc1CN(C)C`, the Z score rises from 1.46 to 1.87.

Going from `COCC(=O)N[C@H]1CO[C@H]2[C@@H]1OC[C@@H]2Nc1nccc(-c2cccc(C#N)c2)n1` to `COCC(=O)N[C@H]1CO[C@H]2[C@@H]1OC[C@@H]2Nc1nccc(-c2ccc(OC)cc2)n1`, the Z score rises from -0.95 to 0.87.

Going from `CC(C)Cn1cccc(C(=O)Nc2cn(C)nc2-c2ccco2)c1=O` to `CCN(C(=O)COc1cccc(C)c1)[C@H](c1ccc(C)cc1)c1c[nH]c2ccccc12`, the Z score falls from 1.12 to -0.77.

Compared with `COc1ccc(-c2oc(C)c(C)[n+]2[O-])cc1OC`, `Cc1oc(-c2cccc(F)c2)[n+]([O-])c1C` is lower in Z score: 0.43 for the first, -0.64 for the second.

In the case of `Cc1ccccc1-c1oc(C)c(C)[n+]1[O-]`, the Z score is reported as -0.28.
